Results on 15 compounds are retold here after PubChem BioAssay AID651593 (National Center for Advancing Translational Sciences (NCATS), 2012).

Structures are written as SMILES. About 860 (78%) of roughly 1,100 compounds were called active. Another 19% or so got no clear call; they are omitted. The call rests on the fitted dose curve; in most records, active means well fitted activation curve with a large enough effect; inconclusive means small, poorly fitted or top-dose-only effect; inactive means flat fitted curve, though single readings scatter. The set was probably picked from earlier hits. The list shows a part of the results.
Potency means the concentration at half of the fitted maximal effect.

The nature of the assay: qHTS of Nrf2 Activators: Hit Validation in Primary Assay. Further: nearly all actives have a fitted effect of over 70% in size. Conditions: Nrf2/ARE reporter cell assay, activation. From the text:
Many diseases have some form of oxidative stress injury and ties to inflammation, causing a host of problems for the patient. The antioxidant response element (ARE) plays an important role in alleviating the harmful effects of oxidative stress. The antioxidant response element (ARE) is a transcriptional regulatory element involved in the activation of genes coding for a number of antioxidant proteins and detoxifying enzymes. These enzymes work in concert to protect tissues from oxidative insults and chemical toxicities in human hepatocytes and immune cells. The protective effects of ARE activation are primarily triggered through Nrf2 (NF-E2-related factor) binding to and activating AREs. It is known that Nrf2 controls the production of over 250 antioxidant and detoxification proteins (Hu et al., 2006), thereby protecting tissues by increasing cellular antioxidant content and suppressing inflammatory signaling pathways. The transcription factor Nrf2 is a central link between oxidative chemicals, such as phenolic antioxidants and electrophilic compounds, and the activation of ARE. Nrf2 levels are constitutively low as a consequence of its interaction with Keap1, which targets its degradation (Zipper and Mulcahy, 2002). Electrophiles react with key cysteine residues in Keap1, releasing Nrf2 and allowing its translocation to the nucleus. Once within the nucleus, Nrf2 complexes with coactivators such as p300, and binds to the AREs to induce gene transcription of cytoprotective enzymes, resulting in the prevention of toxicity. Activation of Nrf2 protects tissues by increasing cellular antioxidant content and suppressing inflammatory signaling pathways. Identifying novel and potent Nrf2 activators by using the AREc32 cell line to detect ARE activation by small molecules will lead to the identification and development of probes to study protective pathways in multiple tissues. These specific probes are essential to study the ARE pathway, and eventually to determine whether this pathway does activate genes that could protect against a host of diseases, including cardiovascular diseases, obesity, diabetes, Alzheimer's, and Parkinson's disease.
This project's aim is to identify novel and potent Nrf2 activators by using the AREc32 cell line to detect ARE activation by small molecules, which will lead to the identification and development of probes to study the ARE pathway.
NIH Chemical Genomics Center [NCGC]
NIH Molecular Libraries Probe Centers Network [MLPCN]
Assay Submitter (PI): Curtis Klaassen, University of Kansas Medical Center
Quantification of ARE activation after compound treatment was measured by the Steady-Glo Luciferase (R) assay system (Promega) in AREc32_fluc stable cells. The Steady-Glo reagent acts by cell lysis and generation of a luminescent signal proportional to ARE activation, through the luciferase reporter in the AREc32 stable cell line. AREc32_fluc cells were harvested from T225 flask and resuspended in phenol red free OPTI-MEM medium with 5% FBS. Then 5 microL of 200,000 cells/mL resuspended cells were dispensed into each well of white, solid bottom, 1536-well tissue culture-treated plates using a Multidrop Combi dispenser. After overnight culture at 37 degrees C with 5% CO2, a total of 23 nL of compounds at 5 selected concentrations from the MLSMR/Sytravon or positive control (40 uM stock of CDDO-IM and 2 mM of tBHQ) in DMSO was transferred to each well of the assay plate using a pintool (Kalypsys, San Diego, CA), and the plates were further incubated at 37 degrees C with 5% CO2 for 24 hours. After that, 2 microL of Steady Glo luminescent substrate mix (Promega) was added to each well. The plate was incubated at room temperature for 30 minutes. The plates were measured on a ViewLux plate reader (PerkinElmer) with clear filter.
(In general: Quantitative high-throughput screening tests each substance at several concentrations.)
With `CCCCn1c(O)c(C(=O)/C=C/c2ccc3c(c2)OCO3)c(=O)[nH]c1=O`, the Potency was 9.2 µM (active).

`COc1ccc(Sc2cnn(-c3ccccc3)c(=O)c2Cl)cc1`: the Potency is 4.61 µM (active). With `Cn1c(=O)oc2cc(NC(=O)CCl)ccc21`, the Potency was 4.61 µM (active). In the case of `O=C1c2ccccc2-c2cc3ccccc3cc21` it was 4.61 µM (active); in that of `Clc1cccc(/C=N\Nc2nccs2)c1`, 2.91 µM (active); in that of `Cc1cccc(C(=O)Nc2nnc(SCC(=O)NCc3ccco3)s2)c1`, 8.2 µM (active). The figure for `CCn1c(=O)oc2cc(NC(=O)CCl)ccc21` is 4.61 µM (active); for `Cn1c(O)c(N=Nc2ccc(S(=O)(=O)N3CCOCC3)cc2)c(=O)n(C)c1=O` it is 18.4 µM (active). The figure for `O=C(Nc1ccc(Cl)c(Cl)c1)c1ccco1` is 4.61 µM (active); for `O=c1[nH]c(=S)[nH]c(O)c1N=Nc1ccc(S(=O)(=O)N2CCc3ccccc32)cc1` it is 16.4 µM (active); for `Cc1cc(SCC(=O)N/N=C/c2ccco2)nc2ccccc12` it is 11.6 µM (active). Regarding `O=C(O)c1ccc([N+](=O)[O-])c([N+](=O)[O-])c1`, the Potency was 5.17 µM (active). The figure for `Clc1ccccc1Nc1ncnc(-n2cccc2)n1` is 2.59 µM (active); for `Fc1cccc(F)c1-c1nc(-c2ccc(Cl)cc2)no1` it is 3.66 µM (active).

As for `O=C(/C=C/c1ccccc1)c1c(O)n(CCc2ccccc2)c(=O)[nH]c1=O`, the Potency is 3.66 µM (active).
